TexasRed fluor – Texas Red fluorescence interference in TRb-SRC2 counter-screen | TRb/SRC2 Texas Red total fluorescence interference | Potency, µM (doses to about 106 µM) | 280,000 compounds, 0.29% hits; active = well fitted curve in either direction with a large enough effect; inconclusive = small, poorly fitted or top-dose-only effect
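Human TRb ligand-binding domain at 0.6 uM with 20 nM Texas Red SRC2 peptide in Tris buffer containing 1 uM T3 and 5% DMSO, incubated with compound 5 h at ambient temperature. Total fluorescence (555/632 nm) calculated as parallel + 2 × perpendicular.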
Tau fibril FP – tau fibrillization inhibition (FP) | 280,000 compounds, 0.39% hits | Potency, µM (series often up to 57.7 µM), hits mostly inhibitors | P10636 | K18 P301L tau heparin fibrillization, Alexa594 FP, 6 h | AID 1468; note: nearly all actives have a fitted effect of over 55% in size
Target sequence (P10636 561-689 P618L limits assumed): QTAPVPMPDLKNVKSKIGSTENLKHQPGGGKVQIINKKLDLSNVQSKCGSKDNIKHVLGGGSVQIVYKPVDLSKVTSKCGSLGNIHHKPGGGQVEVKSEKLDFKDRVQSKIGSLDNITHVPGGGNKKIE
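Human tau K18 […] P301L fragment, 15 uM unlabeled plus 0.24 uM Alexa 594-labeled tau (final), with compound and 20 uM heparin in 100 mM sodium acetate pH 7; 6 hr at 37 C, then Alexa 594 FP read.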
TRb-SRC2 inh – TRbeta-SRC2 interaction inhibition; TRbeta-SRC2 peptide binding, fluorescence polarization; receptor liganded with 1 µM T3; Potency, µM (series often up to 106 µM), usual class: inhibitors; 280,000 compounds, 0.065% hits; AID 1469; note: nearly all actives have a fitted effect of over 50% in size
Target sequence (P10828 whole entry, looked up): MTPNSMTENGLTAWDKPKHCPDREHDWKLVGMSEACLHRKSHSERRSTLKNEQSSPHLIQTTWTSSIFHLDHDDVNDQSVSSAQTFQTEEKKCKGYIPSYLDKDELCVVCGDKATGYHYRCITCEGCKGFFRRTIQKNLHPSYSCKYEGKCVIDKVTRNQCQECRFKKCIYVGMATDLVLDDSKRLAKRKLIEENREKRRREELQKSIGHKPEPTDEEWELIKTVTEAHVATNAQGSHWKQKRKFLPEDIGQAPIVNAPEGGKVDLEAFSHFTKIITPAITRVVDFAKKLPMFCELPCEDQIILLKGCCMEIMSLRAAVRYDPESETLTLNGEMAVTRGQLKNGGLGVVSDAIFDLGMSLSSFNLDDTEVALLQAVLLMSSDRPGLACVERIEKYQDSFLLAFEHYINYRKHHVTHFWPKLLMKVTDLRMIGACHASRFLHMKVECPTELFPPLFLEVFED
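Each compound concentration gave % activity, normalized to unbound and bound Texas Red SRC2 controls, from polarization read after 5 hr ambient incubation with T3-loaded human TRb LBD.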
Tau fluor cs – counter-screen for tau fibril formation inhibitors; tau K18 P301L Alexa594 fluorescence, heparin fibrillization; Potency, µM (top dose mostly 57.7 µM); 280,000 compounds, 0.93% hits; note: nearly all actives have a fitted effect of over 55% in size
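Human K18 P301L tau (15 uM unlabeled plus 0.24 uM Alexa 594-labeled, final) in 100 mM sodium acetate pH 7 was mixed with compound and 20 uM heparin and incubated 6 hr at 37 C.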
Tau ThT inhib – tau fibrillization inhibition (ThT binding); P10636; recombinant tau K18 P301L (four-repeat tau fragment), heparin-induced fibrillization, ThT fluorescence; Potency, µM (titrated, usually from 57.4 µM), most hits filed as inhibitors; 270,000 compounds, 2.1% hits; AID 1460; note: nearly all actives have a fitted effect of over 55% in size
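Aggregation was driven by heparin (20 uM final) acting on recombinant tau […] bearing P301L in 100 mM sodium acetate pH 7; fibrils were detected with Thioflavin T.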
Of the large screens only hits and unclear results are named; the others gave an inactive call; ! = a repeat was not active; [ ] = dose if it differs, or a comment. Hits are enriched below; roughly 3.1% of the tested compounds scored in any of these assays. Unless noted, calls come from the whole dose curve; as a rule, active = well fitted curve in the direction sought with a large enough effect; inconclusive = small, poorly fitted or top-dose-only effect, or another doubt; inactive = no such curve, though single readings can be large; an effect the other way counts as inactive or inconclusive.

CN(C(=O)Cc1ccccc1OC(=O)c1ccccc1)c1ccccc1I	none (no result: Tau fibril FP, Tau fluor cs, Tau ThT inhib)
O=C(Cc1cccs1)NCCSc1c(-c2ccc(Cl)cc2)[nH]c2ccccc12	Tau fluor cs 7.08µM[quencher]
Nc1nc(N)c(N=Nc2ccc(Cl)cc2)c(=O)[nH]1	Tau ThT inhib inconclusive
O=C1Nc2ccc([N+](=O)[O-])cc2OC1CCN1CCN(c2ccccc2)CC1 (stereo unspecified)	Tau ThT inhib 10µM
C[c-]1[c-](C)[c-](C)[c-](C)[c-]1C.[Fe].c1cc2nccc(N3CCCC3)[c-]2c1 (stereo unspecified)	Tau fibril FP inconclusive, Tau fluor cs inconclusive, Tau ThT inhib 32µM
COc1ccc(N2C(=O)CC(Sc3ccccc3C(=O)O)C2=O)c([N+](=O)[O-])c1 (stereo unspecified)	Tau fluor cs inconclusive, Tau ThT inhib 14µM
CCSC1=NSC2=NC(=O)/C(=C\c3coc4ccccc4c3=O)C(=N)N12	Tau fluor cs inconclusive, Tau ThT inhib 25.1µM
Cc1nn(CC(=O)Nc2ccc(OC(F)(F)F)cc2)c(=O)c2c(C)n(-c3ccc(Cl)cc3)nc12	none
CCOC(=O)OCC1OC(c2ccccc2)C=CC1Oc1cccc(N(C)C)c1 (stereo unspecified)	Tau ThT inhib inconclusive
COc1cccc(C(=O)c2sc(Nc3ccc(F)c(Cl)c3)nc2N)c1	Tau fluor cs inconclusive
CCOc1ccc(CNC(=O)c2ccc3c(c2)sc2nc(-c4ccc(OC)cc4)cn23)cc1	TexasRed fluor 40µM[quencher]
CCn1c(N)c(C(=O)NCC2CCCO2)sc1=S (stereo unspecified)	Tau fibril FP inconclusive, Tau ThT inhib 35µM
CC(C)c1ccc(/C=C(\C#N)c2nc(-c3ccc(O)cc3)cs2)cc1	Tau fibril FP 13µM, Tau fluor cs 8.9µM[quencher], Tau ThT inhib 7.9µM
O=C(O)CCC(C(=O)O)n1c(O)c(C2=c3ccccc3=NC2=O)sc1=S (stereo unspecified)	Tau ThT inhib inconclusive
O=[N+]([O-])c1ccc(COc2ccc(-c3[nH]ncc3-c3ccc(Cl)cc3)c(O)c2)cc1	none
S=c1[nH]c(-c2ccccc2)cn1/N=C/c1ccccc1Br	Tau ThT inhib inconclusive
O=S(=O)(c1cccs1)N1CN(Cc2ccc(Cl)cc2)c2nc3ccccc3nc21	none
Cc1cc(-c2ccc(N=Nc3ccc4c(S(=O)(=O)O)cc(S(=O)(=O)O)c(N)c4c3O)c(C)c2)ccc1N=Nc1ccc2c(S(=O)(=O)O)cc(S(=O)(=O)O)c(N)c2c1O	TexasRed fluor 17.8µM[fluorescent], Tau fibril FP 3.16µM, TRb-SRC2 inh 25.1µM, Tau fluor cs 0.794µM[quencher], Tau ThT inhib 1.41µM
Nc1[nH]n(-c2ccccc2)c(=O)c1N=Nc1ccc2ncsc2c1	Tau fibril FP inconclusive, Tau fluor cs 5.01µM[quencher], Tau ThT inhib 2.24µM
C[C@H]1Cc2c(-c3ccccc3)nc3c(c2CO1)CN(C(=O)c1cc(I)ccc1F)CC3	none
N#C/C(=C\c1ccc(O)c([N+](=O)[O-])c1)c1nc2ccccc2s1	Tau fluor cs inconclusive, Tau ThT inhib 2.2µM
Cc1ccc(OCC(=O)Nc2ccc3nc(SCC(=O)N4CCOCC4)sc3c2)cc1	none
Cc1cccc(NC(=O)Nc2nnc(N3CCCC3)s2)c1	none
O=C(O)CN1C(=O)/C(=C/C=C/c2ccccc2)SC1=S	Tau ThT inhib 11µM
CCCCC1=CC2=CC(=O)C(C)(OC(=O)CCc3ccccc3)C(=O)C2=CO1 (stereo unspecified)	Tau fibril FP inconclusive, Tau fluor cs inconclusive, Tau ThT inhib 25µM!
Cc1ccc(CNC(=O)CSc2ncc(S(=O)(=O)c3ccc(Br)cc3)c(=O)[nH]2)cc1	TexasRed fluor 0.4µM[quencher]
CC(=O)OCC1OC(C#CC(C)(C)C)C=CC1OC(C)=O (stereo unspecified)	Tau fibril FP inconclusive, Tau ThT inhib inconclusive
Cc1ccc(CNC(=O)c2cc(=O)c3cc(C)cc(C)c3o2)cc1	TexasRed fluor 4µM[quencher], Tau fibril FP inconclusive
COc1ccccc1CNc1nc(-c2ccc(N(C)C)cc2)nc2ccccc12	Tau fibril FP inconclusive, Tau fluor cs 11µM[quencher], Tau ThT inhib 16µM
CCOc1c(Br)cc(C2CC(=O)Nc3cc4c(cc32)OCO4)cc1OC (stereo unspecified)	Tau ThT inhib inconclusive
CC(=O)NCC(=O)OCc1ccc([N+](=O)[O-])cc1	none
Fc1ccc(-n2ncc3c(N4CCN(c5ccccc5F)CC4)ncnc32)cc1	Tau ThT inhib inconclusive
CCOC(=O)c1sc(NC(=O)CSc2n[nH]c(-c3ccncc3)n2)c(C#N)c1C	none
CCCCOC(=O)c1ccc(Nc2nc3ccc(C(=O)c4ccccc4)cc3n3cnnc23)cc1	none
COC(=O)c1cccc(NC(=S)NCc2ccc(Cl)cc2)c1	Tau fibril FP inconclusive, Tau fluor cs inconclusive
Cc1ccc(CN2CCC(CNc3ncnc4onc(-c5ccc(Cl)cc5)c34)CC2)cc1	none
O=C(Oc1cccc(C(=S)N2CCOCC2)c1)c1cc([N+](=O)[O-])cc([N+](=O)[O-])c1	Tau fluor cs 20µM[quencher], Tau ThT inhib inconclusive
CCOC(=O)c1ccc(N=Nc2c(C)c(C#N)c(O)[nH]c2=O)cc1	Tau ThT inhib 1.4µM
N#C/C(=C\c1ccccc1)c1nc(-c2cc3c(ccc4ccccc43)oc2=O)cs1	TexasRed fluor 0.28µM[quencher], Tau fibril FP inconclusive
NS(=O)(=O)c1ccc(NC2=CC(c3ccc([N+](=O)[O-])cc3)N(c3ccc(S(N)(=O)=O)cc3)C2=O)cc1 (stereo unspecified)	Tau fluor cs 13µM[quencher], Tau ThT inhib inconclusive
Cc1nn(-c2ccc(Cl)cc2)c(=O)c2ccccc12	none
COc1ccc(/C(C)=N/NC(=O)c2cc(-c3cccnc3)nc3ccccc23)cc1	none
COc1ccc(-c2noc(CSc3nnc(Cc4ccccc4)n3-c3ccccc3)n2)cc1OC	TexasRed fluor 0.28µM[quencher], Tau ThT inhib inconclusive
CCOc1cc(/C=C2\C(=O)N(CCC#N)N=C2C)ccc1OCC(N)=O	none
CCC(C)Nc1nc(-c2cccc(OC)c2O)nc2ccccc12 (stereo unspecified)	Tau fibril FP inconclusive, Tau fluor cs 16µM[quencher], Tau ThT inhib inconclusive
COc1ccc2occ(C(=O)c3ccccc3)c2c1	none
O=C(/C=C/c1ccc(-c2ccccc2[N+](=O)[O-])o1)c1ccccc1	Tau fluor cs inconclusive, Tau ThT inhib 18µM
CCOC(=O)c1ccc(NC(=O)Nc2ccc3snnc3c2)cc1	Tau fibril FP 11µM
O=[N+]([O-])c1ccc(COc2cccc(CNc3ccc(F)cc3)c2)cc1	Tau fluor cs inconclusive, Tau ThT inhib inconclusive
O=C(Nc1ccc(OCC(F)(F)C(F)F)cc1)c1ccncc1	none
COc1cc(C2c3sc(=O)[nH]c3SC3C(=O)N(c4ccc(Br)cc4)C(=O)C32)ccc1O (stereo unspecified)	Tau fluor cs inconclusive, Tau ThT inhib inconclusive
CCOC(=O)c1cc(OC(=O)c2cccc(F)c2)n(-c2ccccc2)n1	TexasRed fluor inconclusive
O=C1Nc2ccc([N+](=O)[O-])cc2OC1CCN1CCOCC1 (stereo unspecified)	none
COC(=O)c1cc2oc3ccccc3c2n1CC(=O)Nc1cccc(SC)c1	Tau fibril FP inconclusive, Tau fluor cs inconclusive

High-throughput results deposited in PubChem by National Center for Advancing Translational Sciences (NCATS).
